HepG2 tox – HepG2 cytotoxicity, counter-screen for TGF-b inhibitors. HepG2 CAGA-GFP viability, ATP luminescence, 18 h. Potency, µM (doses to about 46.1 µM), inactives show at the top dose activity change, negative = cytotoxicity, usual class: cytotoxic. 410,000 compounds, 0.76% hits
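CellTiter-Glo luminescence gave cytotoxicity after 18 hours at 37 degrees C. The cells were HepG2 CAGA-GFP in 1% FBS DMEM, stimulated with 500 pg/mL TGF-beta after compound addition. %Activity was normalised to no-cell wells (complete cell-killing) and DMSO (no toxicity), and curves were fitted and classified.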
ATXN2 expr inh – ATXN2 expression inhibition; HEK-293 ATXN2-luciferase reporter, luminescence, 24 h; Potency, µM (highest dose often 57 µM), for the others: at the highest dose activity change, negative = inhibition, usual class: inhibitors; 360,000 compounds, 0.72% hits; note: % is set by controls: 0 for no effect and ±100 for the full control effect; nearly all actives have a fitted effect of over 55% in size
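ATXN2-luciferase reporter cells (luciferase flanked by upstream and downstream ATXN2 gene portions) were treated 24 h at 37 °C with compounds at up to 57 uM. SteadyGlo luminescence gave expression; GF-AFC fluorescence gave viability.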
VP16 counter – inhibits Gal4-VP16 luciferase reporter, ROR gamma counter-screen | 310,000 compounds, 3.5% hits | Drosophila S2 Gal4-VP16 UAS-luciferase, luminescence, 20 h | Potency, µM (doses to about 53.6 µM), for the others: top-dose activity, negative = inhibition, most hits filed as inhibitors;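 note: Gal4-VP16 expression switched on by copper sulfate through the metallothionein promoter; % is set by controls: 0 for no effect and ±100 for the full control effect; nearly all actives have a fitted effect of over 50% in size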
S2 tox – cell viability loss in ATXN counter-screen; S2 cells (HEK-293 line with an ATXN2-luciferase reporter) viability, CellTiter-Fluor protease fluorescence, 24 h; Potency, µM (top dose mostly 56.7 µM), usual class: cytotoxic; 400,000 compounds, 0.49% hits; note: nearly all actives have a fitted effect of over 40% in size
RORg inh – inhibitors of mouse ROR gamma transcriptional activity | AID 2551 | Drosophila S2 Gal4-RORgamma UAS-luciferase reporter, 20 h | Potency, µM (doses to about 53.6 µM), for the others: top-dose activity change, negative = inhibition, most hits filed as inhibitors | 310,000 compounds, 5.4% hits | P51450; note: % is set by controls: 0 for no effect and ±100 for the full control effect; nearly all actives have a fitted effect of over 60% in size
Target sequence (P51450 whole entry, looked up, the tested form may be a part): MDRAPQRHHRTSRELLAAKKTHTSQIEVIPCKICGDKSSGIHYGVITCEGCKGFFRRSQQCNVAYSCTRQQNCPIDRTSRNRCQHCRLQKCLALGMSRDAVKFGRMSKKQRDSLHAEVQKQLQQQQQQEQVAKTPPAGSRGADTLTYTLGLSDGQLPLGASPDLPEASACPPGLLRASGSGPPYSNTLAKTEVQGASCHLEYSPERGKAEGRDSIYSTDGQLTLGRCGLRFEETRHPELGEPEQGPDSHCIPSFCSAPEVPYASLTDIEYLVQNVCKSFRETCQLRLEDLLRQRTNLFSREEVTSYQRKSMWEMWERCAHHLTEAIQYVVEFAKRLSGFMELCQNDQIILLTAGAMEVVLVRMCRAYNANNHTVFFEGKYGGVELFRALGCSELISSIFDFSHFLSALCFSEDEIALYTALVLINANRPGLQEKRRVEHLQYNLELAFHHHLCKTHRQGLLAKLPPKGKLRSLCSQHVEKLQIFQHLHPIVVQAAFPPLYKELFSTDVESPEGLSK
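Drosophila S2 cells stably expressing Gal4-DBD/mouse RORγ fusion under metallothionein promoter plus UAS-luciferase; compound 1 h, then 700 uM CuSO4 induction for 20 h at ambient temperature; inhibition read as reduced luminescence.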
TGFb SMAD3 inh – blocks TGF-b signaling | HepG2 CAGA-GFP TGF-b/SMAD3 reporter, GFP fluorescence, 18 h; TGF-beta stimulated, 500 pg/mL final | Potency, µM (doses to about 46.1 µM), inactives show at the highest dose activity, negative = inhibition, actives largely listed as inhibitors | 410,000 compounds, 1.2% hits | AID 588855; note: % is set by controls: 0 for no effect and ±100 for the full control effect; nearly all actives have a fitted effect of over 65% in size
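First, reporter cells (HEPG2 CAGA-GFP) rested 2 h at 37 degrees C. Next, compounds were pinned in and TGF-beta added to 500 pg/mL final. After 18 h, GFP was imaged per cell and summed per well.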
* = called active by the depositor; i = inactive; ? = inconclusive; · = no result given; [ ] = another dose, or the depositor's remark. In the library only some 6.1% were active in any assay of this set; here they are far more common. Calls come from the whole dose curve; as a rule, active = well fitted curve in the direction sought with a large enough effect; inconclusive = small, poorly fitted or top-dose-only effect, or another doubt; inactive = no such curve, though single readings can be large; an effect the other way counts as inactive or inconclusive. Potency is the fitted concentration of half-maximal effect.

SMILES | HepG2 tox | ATXN2 expr inh | VP16 counter | S2 tox | RORg inh | TGFb SMAD3 inh
CCNC(=S)NCc1ccc(F)cc1 | -6.7% | -7.1% | -5.3% | i | -23.1% | 16.1%
Nc1nnc(N)c2ccccc12 | 6.0% | 27.7% | -8.0% | i | 15.0% | 8.5%
Cc1cc(=O)n2[nH]c(C(F)(F)F)c(-c3ccccc3)c2n1 | -16.3% | · | -13.0% | i | -26.2% | -13.7%
Cc1cc[n+](C2CCCCC2)c2ccccc12 | -2.0% | · | · | · | · | -4.3%
Cc1nn(Cc2cccc(C(=O)N3N=C(C(F)F)CC3(O)C(F)F)c2)c(C)c1[N+](=O)[O-] (centres undefined) | -18.5% | -7.4% | -25.1% | i | ? | -0.3%
CC1C(=O)C(C)C(c2cc(Cl)ccc2O)NC1c1cc(Cl)ccc1O (centres undefined) | -144.3% | 25.1µM* | ? | · | ? | ?
CCCOc1ccc(CNC(=O)c2[nH]c3cc(OC)ccc3c2Sc2ccccc2)cc1 | -7.9% | 0.0% | · | i | · | -8.4%
Cc1ccsc1-c1nc(CN2CCCC2c2ccc(F)cc2)c(C)o1 (centres undefined) | -1.0% | -14.0%[11.3 µM] | -4.5% | i | 10µM* | -1.4%
COc1ccc(CN2CSC(=S)N(Cc3ccccc3)C2)cc1 | 11.2µM* | · | 10µM* | 7.08µM* | ? | 12.6µM*
COc1cc(-c2csc(N3CCOCC3)n2)cc(OC)c1OC | 12.3% | 6.9% | 0.7% | i | -1.7% | 22.2%
COc1cc(SC)ccc1C(=O)Nc1ccc(Br)cn1 | 4.5% | · | 7.94µM* | i | 2µM* | 5.8%
Cc1cccc(NC(=O)c2ccc3c(O)c(S(=O)(=O)c4ccccc4)c(=O)[nH]c3c2)c1C | -12.8% | -3.0% | · | i | · | ?
COc1cc([N+](=O)[O-])cc(/C=N/NC(=O)c2ccc(C)nc2)c1O | 11.4% | ? | 0.631µM* | ? | 0.891µM* | 16.2%
Cc1ccc2c(c1)Cc1c(nc(-c3ccc(Cl)cc3)nc1SCC(=O)N1CCCCC1)O2 | -9.9% | 12.5% | · | i | · | 1.1%
Nc1ccn([C@@H]2O[C@H](CO)[C@@H](O)C2(F)F)c(=O)n1 | · | 31.6µM* | · | ? | · | ·
Cc1ccc(C)c(NC(=O)n2ncc3cc(Cl)ccc32)c1 | 12.5% | 16.3% | · | i | · | 34.6%
CCOC(=O)N1C/C(=C\c2ccccc2)C(=O)/C(=C/c2ccccc2)C1 | -44.7% | · | ? | ? | 17.8µM* | 2µM*
CCOC(=O)c1ccc2c(c1)N(CC(=O)Nc1ccc(CC)cc1)C(=O)c1ccccc1S2 | -0.6% | 11.0% | · | i | · | 3.3%
Fc1ccc(Br)cc1C1C=C(c2ccc(Br)cc2)Nc2ncnn21 (centres undefined) | -18.4% | -13.0% | ? | · | 6.31µM* | -2.0%
COc1cccc(-c2cn3c(n2)sc2cc(C(=O)NC4CCCCCC4)ccc23)c1 | -25.9% | · | · | · | · | ?
O=C(N/N=C/c1ccc[nH]1)c1cccc(Br)c1 | 2.4% | 12.6% | 5.62µM* | ? | 2.82µM* | 1.8%
CC(=O)N1c2ccc(S(=O)(=O)NCCC(=O)Nc3ccc(C)c(Cl)c3)cc2CC1C (centres undefined) | -21.5% | -17.7% | ? | i | 30.7% | ?
Cc1ccc(O)c(N=Nc2ccc(S(=O)(=O)N3CCCC3)cc2)c1 | 6.4% | 10.9% | -13.1% | i | ? | -8.9%
Cc1cc([N+](=O)[O-])nn1CC(=O)N/N=C/c1ccccc1O | -5.9% | · | 7.08µM* | ? | 2.24µM* | -1.9%
C=CCNC(=S)NNC(=O)c1csc(C)c1CC | -1.1% | 2.6% | -16.6% | i | 8.91µM* | 15.6%
CCN(c1ccccc1)S(=O)(=O)c1nnc(NC(=O)c2ccccc2)s1 | -12.5% | · | · | · | · | -7.4%

Screens (PubChem BioAssay)
